PubChem BioAssay (Tox21)
Results filed as inconclusive are left out. A call without a number means that no potency is given here. Calls of active or inactive are those of the source. Unless noted, calls follow the shape of the dose curve; as a rule, active = well fitted curve in the direction sought with a large enough effect in the repeat runs; inconclusive = weak or mixed curves; inactive = no such curve, though single readings can be large; an effect the other way counts as inactive or inconclusive.

Columns and labels:
[1] = target: Estrogen receptor (Homo sapiens) (UniProt P03372); assay: qHTS assay to identify small molecule antagonists of the estrogen receptor alpha (ER-alpha) signaling pathway using the BG1 cell line in the presence of 0.1 nM 17-beta-estradiol (AID 1259244); also: nearly all actives have a fitted effect of over 50% in size; also: potency is read from the fitted curve at half-maximal effect
In short: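 Luciferase signal from VM7Luc4E2 ERE-reporter cells, co-dosed with test compound and 0.1 nM final 17beta-estradiol for 22 h, read with ONE-Glo.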

[2] = qHTS assay to identify small molecule HDAC inhibitors (AID 1259364);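 also: wild-type HCT-116 cells with endogenous class I/II HDAC activity; top concentration of the series differs between compounds; nearly all actives have a fitted effect of over 45% in size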
In short: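 HCT-116 wt cells, 1,500/well, overnight attach. Compounds (DMSO) 2 h, 37 °C. HDAC-Glo I/II, 30 min RT. Luminescence.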

[3] = qHTS assay to identify small molecule HDAC inhibitors - cell viability counter screen (AID 1259365); also: series mostly up to about 92 µM; nearly all actives have a fitted effect of over 50% in size
In short: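 Luminescence from CellTiter-Glo, developed 30min at room temperature, reports viability of wild-type HCT-116 cells treated 2hr with compounds at 37 C and 5% CO2 after overnight plating.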

[4] = qHTS assay to identify small molecule agonists of the sonic hedgehog signaling (Shh) pathway - cell viability counter screen (AID 1259366); also: nearly all actives have a fitted effect of over 50% in size; also: potency is read from the fitted curve at half-maximal effect
In short: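 Cytotoxicity counter screen run in the same wells as the Shh reporter assay. NIH/3T3 cells carrying a Gli1 response element–driven luciferase were treated with DMSO-dissolved compounds for 24hr, and live-cell protease activity was measured with CellTiter-Fluor.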

[5] = qHTS assay to identify small molecule antagonists of the sonic hedgehog signaling (Shh) pathway - cell viability counter screen (AID 1259367); also: nearly all actives have a fitted effect of over 55% in size; also: potency is read from the fitted curve at half-maximal effect
In short: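 Tox21 library chemicals were tested on a Gli1-Luc NIH/3T3 clone (2,000 cells/well) stimulated by conditioned medium; viability was quantified as fluorescence from CellTiter-Fluor reagent added at 23 hr.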

[6] = qHTS assay to identify small molecule agonists of the sonic hedgehog signaling (Shh) pathway (AID 1259368; calls by dose curve;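 also: NIH/3T3-derived 3T3Gli1-Luc cells carrying a stable Gli1-driven firefly luciferase reporter; series mostly up to about 92 µM; nearly all actives have a fitted effect of over 15% in size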)
In short: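 Following a 24 hr incubation with DMSO-dissolved compounds at 37 C, 5% CO2, Gli1-Luc NIH/3T3-derived cells received luciferase reagent for 30 min at room temperature prior to luminescence measurement.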

[7] = qHTS assay to identify small molecule antagonists of the sonic hedgehog signaling (Shh) pathway (AID 1259369; calls by dose curve; also: nearly all actives have a fitted effect of over 45% in size; also: potency is read from the fitted curve at half-maximal effect)
In short: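 Read-out is luminescence from a firefly luciferase gene controlled by the Gli1 response element, in 3T3Gli1-Luc cells pre-incubated 4hr then exposed to compounds and conditioned medium for 24hr.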

[8] = target: Estrogen receptor beta (Homo sapiens) (UniProt Q92731); assay: qHTS assay to identify small molecule agonists of the estrogen receptor beta (ER-beta) signaling pathway (AID 1259377; active = well fitted activation curve with a large enough effect in the signal ratio in the repeat runs, not every such curve was filed as active; the % refers to the signal ratio)
In short: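 HEK293T ER-beta-UAS-bla; 2% charcoal-stripped FBS; cells pre-incubated 6 hr, compound 16 hr, 37C/5% CO2; LiveBLAzer B/G FRET substrate 2 h RT; fluorescence intensity read.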

[9] = target: Estrogen receptor beta (Homo sapiens) (UniProt Q92731); assay: qHTS assay to identify small molecule antagonists of the estrogen receptor beta (ER-beta) signaling pathway (AID 1259378; active = well fitted inhibition curve with a large enough effect in the signal ratio in the repeat runs, not every such curve was filed as active; the % refers to the signal ratio; also: potency is read from the fitted curve at half-maximal effect)
In short: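 ER-beta-UAS-bla HEK293T cells in 2% charcoal-stripped FBS medium treated with compound plus 1nM final 17-beta-estradiol for 16 hr at 37C. Beta-lactamase reporter read by FRET substrate fluorescence after 2 hours at room temperature.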

[10] = qHTS assay to identify small molecule agonists of the androgen receptor (AR) signaling pathway in the presence of an antagonist - cell viability counter screen (AID 1259379); also: nearly all actives have a fitted effect of over 25% in size; also: potency is read from the fitted curve at half-maximal effect
In short: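 Each compound was tested at 15 concentrations on MDA-kb2 cells in the presence of 3.0uM nilutamide. Viability was measured by CellTiter-Fluor fluorescence after a 16 hr incubation at 37C in a CO2-free atmosphere.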

[11] = qHTS assay to identify small molecule agonists of the estrogen receptor beta (ER-beta) signaling pathway - cell viability counter screen (AID 1259380); also: nearly all actives have a fitted effect of over 30% in size; also: potency is read from the fitted curve at half-maximal effect
In short: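 Compounds dissolved in DMSO were pin-transferred onto ER-beta-UAS-bla HEK293T cells that had settled 6 hr, and exposure ran 16 hr at 37C. Following the reporter read, CellTiter-Glo luminescence after 30 min at room temperature indicated cytotoxicity.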

[12] = target: Androgen receptor (Homo sapiens) (UniProt P10275); assay: qHTS assay to identify small molecule agonists of the androgen receptor (AR) signaling pathway in the presence of an antagonist (AID 1259381; calls by dose curve; also: nearly all actives have a fitted effect of over 15% in size)
In short: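 Plated MDA-kb2 cells (3,000/well) were pre-incubated 5hr, given nilutamide (3.0uM final) or buffer, then dosed with compounds in DMSO at 15 concentrations. Luciferase activity was quantified by luminescence after 16hr at 37C.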

[13] = qHTS assay to identify small molecule antagonists of the estrogen receptor beta (ER-beta) signaling pathway - cell viability counter screen (AID 1259382); also: nearly all actives have a fitted effect of over 55% in size; also: potency is read from the fitted curve at half-maximal effect
In short: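 CellTiter-Glo ATP luminescence measured after the LiveBLAzer read in the same wells; ER-beta-UAS-bla HEK293T cells, 16 hr compound treatment with 1nM 17-beta-estradiol agonist at 37C, 5% CO2.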

[14] = target: Estrogen receptor (Homo sapiens) (UniProt P03372); assay: qHTS assay to identify small molecule agonists of the estrogen receptor alpha (ER-alpha) signaling pathway in the presence of an antagonist (AID 1259383; calls by dose curve; also: top concentration of the series differs between compounds; nearly all actives have a fitted effect of over 15% in size)
In short: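 Luminescent ERE-luciferase reporter, VM7Luc4E2 cells (endogenous ER-alpha); 10.0nM ICI-182,780 final; 15-point compound titration; 22hr at 37C; ONE-Glo, 30min RT.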

[15] = qHTS assay to identify small molecule agonists or antagonists of the thyroid stimulating hormone receptor (TSHR) signaling pathway - wild type cell line counter screen (AID 1259384; calls by dose curve)
In short: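 Wild-type Hek293 cells, 800/well, 18 h at 37C, then compound with Ro20-1724 for 30 min RT. cAMP by HTRF (cAMP-d2/anti-cAMP cryptate), 1 h RT, fluorescence read. 15 concentrations, triplicates.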

[16] = qHTS assay to identify small molecule agonists of the estrogen receptor alpha (ER-alpha) signaling pathway in the presence of an antagonist - cell viability counter screen (AID 1259386);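 also: cells exposed to compounds for 22 h at 37 °C before the viability read; nearly all actives have a fitted effect of over 30% in size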; also: potency is read from the fitted curve at half-maximal effect
In short: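 Using estrogen-depleted VM7Luc4E2 cells, the 15-concentration compound series was applied together with 10.0nM ICI-182,780 and incubated 22hr at 37C/5% CO2. Cell viability was then scored by CellTiter-Fluor.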

[17] = target: Progesterone receptor (Homo sapiens) (UniProt P06401); assay: qHTS assay to identify small molecule agonists of the progesterone receptor (PR) signaling pathway (AID 1346784; calls by dose curve; also: nearly all actives have a fitted effect of over 30% in size)
In short: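 Beta-lactamase reporter read-out: after 16 hr compound treatment at 37C and a further 2 hr at room temperature with LiveBLAzer B/G FRET substrate, fluorescence was measured in PR-UAS-bla HEK 293T cells grown in 2% charcoal-stripped serum.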

[18] = target: Progesterone receptor (Homo sapiens) (UniProt P06401); assay: qHTS assay to identify small molecule antagonists of the progesterone receptor (PR) signaling pathway (AID 1346795; active = well fitted inhibition curve with a large enough effect in the signal ratio in the repeat runs, not every such curve was filed as active; the % refers to the signal ratio; also: potency is read from the fitted curve at half-maximal effect)
In short: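 Read-out is fluorescence from the LiveBLAzer B/G FRET substrate, cleaved by a UAS-controlled beta-lactamase in PR-UAS-bla HEK293T cells after 16 hr exposure to compound plus 1 nM promegestone (final), followed by 2 hr at room temperature.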

[19] = qHTS assay to identify small molecule phospholipidosis (PLD) inducers (AID 1259344; active = well fitted curve in the direction sought with a large enough effect; an effect the other way counts as inactive or inconclusive)
In short: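 Image-based: LipidTOX Red pit count/intensity per well and per cell; HepG2, 24 h compound at 37 C, PFA fixation, Hoechst counterstain.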

[20] = target: Thyrotropin receptor (Homo sapiens) (UniProt P16473); assay: qHTS assay to identify small molecule antagonists of the thyroid stimulating hormone receptor (TSHR) signaling pathway (AID 1259385; calls by dose curve; also: nearly all actives have a fitted effect of over 20% in size; also: potency is read from the fitted curve at half-maximal effect)
In short: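 TSHR-HEK293 cells (800/well) plated 18 h, then compounds with Ro20-1724 and TSH at 1.5 ng/mL final, 30 min at room temperature. cAMP quantified by HTRF (cAMP-d2/anti-cAMP-cryptate, 1 h); 15 concentrations in triplicate.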

Sequence of Estrogen receptor (Homo sapiens) (P03372 whole entry, looked up): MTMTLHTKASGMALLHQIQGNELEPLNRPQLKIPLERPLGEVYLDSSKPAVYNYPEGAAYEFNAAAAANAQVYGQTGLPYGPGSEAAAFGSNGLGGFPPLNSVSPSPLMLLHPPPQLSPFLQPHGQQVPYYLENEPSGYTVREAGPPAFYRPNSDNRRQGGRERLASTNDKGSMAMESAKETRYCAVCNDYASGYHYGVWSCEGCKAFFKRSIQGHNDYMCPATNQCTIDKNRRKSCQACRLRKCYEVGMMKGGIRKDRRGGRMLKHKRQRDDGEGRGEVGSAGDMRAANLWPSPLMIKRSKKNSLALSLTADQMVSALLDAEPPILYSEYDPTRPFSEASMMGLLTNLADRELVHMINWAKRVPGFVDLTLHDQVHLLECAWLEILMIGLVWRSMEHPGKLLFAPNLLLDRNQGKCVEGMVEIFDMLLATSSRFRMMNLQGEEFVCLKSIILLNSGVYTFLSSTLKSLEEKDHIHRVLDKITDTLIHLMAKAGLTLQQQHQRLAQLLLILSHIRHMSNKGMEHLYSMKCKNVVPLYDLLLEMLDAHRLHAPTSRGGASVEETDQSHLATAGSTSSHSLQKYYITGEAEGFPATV
Sequence of Thyrotropin receptor (Homo sapiens) (P16473 whole entry, looked up): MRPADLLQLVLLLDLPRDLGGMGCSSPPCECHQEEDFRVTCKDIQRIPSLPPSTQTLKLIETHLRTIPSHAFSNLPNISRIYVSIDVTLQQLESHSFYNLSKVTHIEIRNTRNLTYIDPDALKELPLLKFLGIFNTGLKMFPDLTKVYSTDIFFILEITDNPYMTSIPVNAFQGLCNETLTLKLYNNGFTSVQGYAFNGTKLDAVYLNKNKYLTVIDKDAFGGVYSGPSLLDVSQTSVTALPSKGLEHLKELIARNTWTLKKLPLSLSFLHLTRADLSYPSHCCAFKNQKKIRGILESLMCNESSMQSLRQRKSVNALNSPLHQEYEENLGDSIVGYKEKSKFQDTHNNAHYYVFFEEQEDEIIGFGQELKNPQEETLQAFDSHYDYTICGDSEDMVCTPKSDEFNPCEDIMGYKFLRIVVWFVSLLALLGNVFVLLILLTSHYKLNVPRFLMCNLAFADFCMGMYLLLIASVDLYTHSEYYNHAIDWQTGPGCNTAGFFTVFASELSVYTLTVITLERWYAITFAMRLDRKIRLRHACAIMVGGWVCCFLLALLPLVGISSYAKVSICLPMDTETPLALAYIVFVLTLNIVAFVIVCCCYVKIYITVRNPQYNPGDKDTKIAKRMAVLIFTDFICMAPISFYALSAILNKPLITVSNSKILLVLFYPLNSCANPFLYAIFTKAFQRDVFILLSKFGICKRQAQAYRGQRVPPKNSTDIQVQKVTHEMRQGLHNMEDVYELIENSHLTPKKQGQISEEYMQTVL
Sequence of Progesterone receptor (Homo sapiens) (P06401 whole entry, looked up): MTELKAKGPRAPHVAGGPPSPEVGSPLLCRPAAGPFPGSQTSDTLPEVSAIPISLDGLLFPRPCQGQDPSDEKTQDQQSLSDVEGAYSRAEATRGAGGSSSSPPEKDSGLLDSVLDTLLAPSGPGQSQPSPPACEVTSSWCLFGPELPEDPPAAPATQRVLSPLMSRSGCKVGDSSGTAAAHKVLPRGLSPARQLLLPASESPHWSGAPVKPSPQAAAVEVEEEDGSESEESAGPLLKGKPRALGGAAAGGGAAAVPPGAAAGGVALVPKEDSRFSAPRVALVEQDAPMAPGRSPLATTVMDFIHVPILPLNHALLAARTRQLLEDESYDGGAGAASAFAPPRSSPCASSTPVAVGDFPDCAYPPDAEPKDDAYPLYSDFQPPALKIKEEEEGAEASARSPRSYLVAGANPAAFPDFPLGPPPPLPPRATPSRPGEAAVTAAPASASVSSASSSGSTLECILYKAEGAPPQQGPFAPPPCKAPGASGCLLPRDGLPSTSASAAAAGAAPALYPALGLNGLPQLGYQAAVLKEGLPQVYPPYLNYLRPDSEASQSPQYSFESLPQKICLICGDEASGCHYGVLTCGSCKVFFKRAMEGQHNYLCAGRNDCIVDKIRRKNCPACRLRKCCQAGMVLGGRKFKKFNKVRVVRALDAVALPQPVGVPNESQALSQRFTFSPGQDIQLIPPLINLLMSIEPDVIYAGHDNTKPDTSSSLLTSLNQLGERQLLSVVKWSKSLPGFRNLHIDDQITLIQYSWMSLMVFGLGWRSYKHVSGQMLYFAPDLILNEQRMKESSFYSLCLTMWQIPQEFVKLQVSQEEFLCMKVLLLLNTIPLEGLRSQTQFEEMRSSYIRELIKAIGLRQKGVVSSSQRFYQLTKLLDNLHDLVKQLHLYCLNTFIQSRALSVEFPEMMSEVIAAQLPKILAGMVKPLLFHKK
Sequence of Androgen receptor (Homo sapiens) (P10275 whole entry, looked up): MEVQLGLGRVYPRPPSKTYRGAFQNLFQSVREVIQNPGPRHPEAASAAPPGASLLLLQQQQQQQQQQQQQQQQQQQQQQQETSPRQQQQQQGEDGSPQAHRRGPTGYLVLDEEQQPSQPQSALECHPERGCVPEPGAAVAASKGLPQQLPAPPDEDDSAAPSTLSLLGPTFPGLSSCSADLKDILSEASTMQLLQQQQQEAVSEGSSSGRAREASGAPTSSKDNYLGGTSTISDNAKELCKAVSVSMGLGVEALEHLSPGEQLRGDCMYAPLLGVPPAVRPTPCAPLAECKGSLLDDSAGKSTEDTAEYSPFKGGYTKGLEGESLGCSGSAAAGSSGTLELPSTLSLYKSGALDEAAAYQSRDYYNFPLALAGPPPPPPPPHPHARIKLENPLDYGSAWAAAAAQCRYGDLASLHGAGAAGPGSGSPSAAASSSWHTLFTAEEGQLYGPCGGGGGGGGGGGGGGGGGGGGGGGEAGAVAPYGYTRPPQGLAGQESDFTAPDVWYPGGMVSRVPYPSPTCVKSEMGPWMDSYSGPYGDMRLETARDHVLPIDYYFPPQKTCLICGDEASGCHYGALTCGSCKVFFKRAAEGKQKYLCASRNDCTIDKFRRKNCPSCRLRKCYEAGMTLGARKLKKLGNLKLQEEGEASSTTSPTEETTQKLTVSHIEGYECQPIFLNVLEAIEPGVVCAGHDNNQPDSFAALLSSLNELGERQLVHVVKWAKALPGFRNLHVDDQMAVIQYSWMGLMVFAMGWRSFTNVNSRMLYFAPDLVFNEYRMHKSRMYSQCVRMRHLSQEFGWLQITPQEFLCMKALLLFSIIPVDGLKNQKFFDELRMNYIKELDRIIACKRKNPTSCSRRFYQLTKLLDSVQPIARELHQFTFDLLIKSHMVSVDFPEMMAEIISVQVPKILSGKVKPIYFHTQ
Sequence of Estrogen receptor beta (Homo sapiens) (Q92731 whole entry, looked up): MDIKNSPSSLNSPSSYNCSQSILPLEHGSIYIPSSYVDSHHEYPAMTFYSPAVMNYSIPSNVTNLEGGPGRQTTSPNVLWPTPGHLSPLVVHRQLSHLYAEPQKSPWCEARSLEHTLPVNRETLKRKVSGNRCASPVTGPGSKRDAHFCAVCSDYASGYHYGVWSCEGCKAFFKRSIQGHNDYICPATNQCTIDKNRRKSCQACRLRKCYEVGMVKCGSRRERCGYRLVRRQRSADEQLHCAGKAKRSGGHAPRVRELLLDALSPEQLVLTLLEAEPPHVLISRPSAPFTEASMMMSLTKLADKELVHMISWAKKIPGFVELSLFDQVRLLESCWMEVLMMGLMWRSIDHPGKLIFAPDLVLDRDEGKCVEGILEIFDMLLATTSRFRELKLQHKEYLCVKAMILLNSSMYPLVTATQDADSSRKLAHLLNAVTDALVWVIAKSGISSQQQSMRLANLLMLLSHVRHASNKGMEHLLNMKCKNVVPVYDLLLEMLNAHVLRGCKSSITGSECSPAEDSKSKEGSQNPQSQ

Row | SMILES | Potency [1] | Potency [2] | Potency [3] | Potency [4] | Potency [5] | Potency [6] | Potency [7] | Potency [8] | Potency [9] | Potency [10] | Potency [11] | Potency [12] | Potency [13] | Potency [14] | outcome [15] | Potency [16] | outcome [17] | Potency [18] | Potency [19] | Potency [20]
1 | CCC(C)(C)c1cc(O)c(C(C)(C)CC)cc1O | 68.6 µM (active) | inactive | inactive | inactive | inactive | inactive | 6.86 µM (active) | inactive | 48.6 µM (active) | 61.1 µM (active) | 61.1 µM (active) | inactive | inactive | inactive | inactive | inactive | inactive | inactive |  | 
2 | CCN(CC)CCOc1ccc(C(O)(Cc2ccc(Cl)cc2)c2ccc(C)cc2)cc1 (stereo not drawn) | inactive | inactive | inactive |  |  | inactive | 5.96 µM (active) | inactive | 10.6 µM (active) |  | 26.6 µM (active) |  | 29.8 µM (active) | inactive | inactive |  | inactive |  | inactive | 29.8 µM (active)
3 | CO[C@H]1C=CO[C@@]2(C)Oc3c(C)c(O)c4c(O)c(cc(O)c4c3C2=O)NC(=O)/C(C)=C\C=C/[C@H](C)[C@H](O)[C@@H](C)[C@@H](O)[C@@H](C)[C@H](OC(C)=O)[C@@H]1C | 54.9 µM (active) | inactive | inactive | 13.8 µM (active) | 15.5 µM (active) | inactive | 13.8 µM (active) | inactive | 43.6 µM (active) | 48.9 µM (active) |  |  | 69.1 µM (active) | inactive | inactive | 38.8 µM (active) | inactive | inactive | inactive | inactive
4 | Cc1cn[nH]c1 | inactive | inactive | inactive | inactive | inactive | inactive | inactive | inactive | inactive | inactive |  | inactive | inactive | inactive | inactive | inactive | inactive | inactive | inactive | inactive
5 | C[C@@]12C(=O)OC(=O)[C@]1(C)C1CCC2O1 | 6.68 µM (active) | inactive |  | 1.5 µM (active) | 3.76 µM (active) | inactive |  |  |  | 5.96 µM (active) |  |  |  | inactive |  | inactive | inactive | 4.73 µM (active) | inactive | 
6 | CNC(=O)c1cc(Oc2ccc(NC(=O)Nc3ccc(Cl)c(C(F)(F)F)c3)cc2)ccn1 | 26.6 µM (active) | inactive | inactive |  |  | inactive |  |  | 9.44 µM (active) | 29.8 µM (active) | 29.8 µM (active) |  |  | inactive | inactive |  |  | 11.9 µM (active) | inactive | inactive
7 | O[C@@H](c1cc(C(F)(F)F)nc2c(C(F)(F)F)cccc12)[C@H]1CCCCN1 | inactive | inactive | inactive | 29.8 µM (active) | 29.8 µM (active) | inactive | 23.7 µM (active) | inactive |  |  | 21.1 µM (active) |  | 16.8 µM (active) | inactive | inactive |  |  | 23.7 µM (active) | inactive | 
8 | C[Si](C)(C)Cl | inactive | inactive | inactive | inactive | inactive | inactive | inactive | inactive | inactive | inactive | inactive | inactive | inactive | inactive | inactive | inactive | inactive |  |  | 
